In PubChem BioAssay AID1645838 (ICCB-Longwood Screening Facility, Harvard Medical School, 2021):
Where “and” joins values, the source holds several entries; their conditions need not be identical. Identical values can stand only once. Out of some 2,000 compounds screened, about 100 (5%) were called active. Rule as the data show it: active = z-score above about 2; inactive = the rest. This excerpt belongs to a sample that is enriched for actives. More than one record can exist for a structure, and the calls need not agree.

Assay: supercomplex reporter luminescence per Hoechst cell count – Hoechst nuclei count (AID 1645838);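 also: control cybrid cells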;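 as to z-score: higher means more mitochondrial supercomplex formation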
Settings: Cells, luminescence/Hoechst cell count ratio; for z-score: stronger effect = higher value; for cell count: measured here: cell number, Hoechst nuclei count
[1] = library stock concentration (final well concentration not given) 80 uM
[2] = library stock concentration (final well concentration not given) 400 uM
[3] = library stock concentration (final well concentration not given) 2 mM
[4] = library stock concentration (final well concentration not given) 10 mM
[5] = library stock concentration (final well concentration not given) 46 uM
[6] = library stock concentration (final well concentration not given) 278 uM
[7] = library stock concentration (final well concentration not given) 1.67 mM

CN(C)CCOc1ccc(-c2nc(-c3ccc4c(c3)CCC4=NO)c(-c3ccncc3)[nH]2)cc1
outcome (library stock 10 mM): inactive; censored for cell count
z-score [1]: -0.227 (inactive)
z-score [2]: 0.545 (inactive)
z-score [3]: 2.41 (active)
cell count [1]: 4650
cell count [2]: 4190
cell count [3]: 3060

CS(=O)c1ccc(-c2nc(-c3ccc(F)cc3)c(-c3ccncc3)[nH]2)cc1 (centres undefined)
z-score: -1.15 (inactive)
cell count: 5830

Oc1cc(-c2nc(-c3ccccc3)[nH]c2-c2ccncc2)ccc1Cl
outcome (library stock 10 mM): inactive; censored for cell count
z-score [1]: -0.487 (inactive)
z-score [2]: 0.0422 (inactive)
z-score [3]: 0.88 (inactive)
cell count [1]: 6330
cell count [2]: 6400
cell count [3]: 5020

NC(N)=NCCCC(NC(=O)COCC(c1ccccc1)c1ccccc1)C(=O)O (centres undefined)
z-score [1]: -0.24 (inactive)
z-score [2]: -0.0902 (inactive)
z-score [3]: -0.0766 (inactive)
z-score [4]: 0.102 (inactive)
cell count [1]: 5010
cell count [2]: 5210
cell count [3]: 5170
cell count [4]: 4630

CC(C)OC(=O)CCCC=CCC1C(O)CC(O)C1C=CC(F)(F)COc1ccccc1 (centres undefined)
z-score [1]: -0.387 (inactive)
z-score [2]: -0.505 (inactive)
z-score [3]: -0.421 (inactive)
z-score [4]: -0.49 (inactive)
cell count [1]: 6260
cell count [2]: 6740
cell count [3]: 6050
cell count [4]: 5570

NC(CSCCB(O)O)C(=O)O (centres undefined)
z-score [5]: -0.211 (inactive)
z-score [6]: -0.0225 (inactive)
z-score [7]: -0.355 (inactive)
z-score [4]: -0.293 (inactive)
cell count [5]: 6150
cell count [6]: 5500
cell count [7]: 6170
cell count [4]: 6060

Cn1cnc2c(F)c(Nc3ccc(Br)cc3F)c(C(=O)NOCCO)cc21
outcome (library stock 10 mM): inactive; censored for cell count
z-score [1]: 0.694 (inactive)
z-score [2]: 1.23 (inactive)
z-score [3]: 1.53 (inactive)
cell count [1]: 5250
cell count [2]: 4630
cell count [3]: 2640

O=C(NOCC1CC1)c1ccc(F)c(F)c1Nc1ccc(I)cc1Cl
outcome (library stock 10 mM): inactive; censored for cell count
z-score [1]: 0.248 (inactive)
z-score [2]: 0.901 (inactive)
z-score [3]: 1.33 (inactive)
cell count [1]: 4290
cell count [2]: 3900
cell count [3]: 3870

Cn1cnc2c(F)c(Nc3ccc(Br)cc3Cl)c(C(=O)NOCCO)cc21
outcome (library stock 10 mM): inactive; censored for cell count
z-score [1]: 0.846 (inactive)
z-score [2]: 0.791 (inactive)
z-score [3]: 2.06 (active)
cell count [1]: 3770
cell count [2]: 3780
cell count [3]: 2320

COc1cc(C=C(C#N)C(=O)Nc2nnc(C(F)(F)F)s2)ccc1OCc1ccc(C(F)(F)F)cc1C(F)(F)F
z-score [5]: -0.188 (inactive)
z-score [6]: -0.247 (inactive)
z-score [7]: -0.448 (inactive)
z-score [4]: -0.612 (inactive)
cell count [5]: 7210
cell count [6]: 7400
cell count [7]: 7340
cell count [4]: 7260

Oc1cccc(-c2nc(N3CCOCC3)c3sccc3n2)c1
z-score: 3.96 (active)
cell count: 2940

Oc1cccc(-c2nc(N3CCOCC3)c3oc4ncccc4c3n2)c1
z-score: 2.15 (active)
cell count: 3000

CS(=O)(=O)N1CCN(Cc2cc3nc(-c4cccc5[nH]ncc45)nc(N4CCOCC4)c3s2)CC1
outcome (library stock 10 mM): inactive; censored for cell count
z-score [5]: -0.278 (inactive)
z-score [1]: 0.147 (inactive)
z-score [6]: -0.083 (inactive)
z-score [2]: 0.745 (inactive)
z-score [7]: 0.769 (inactive)
z-score [3]: 1.48 (inactive)
cell count [5]: 5360
cell count [1]: 3950
cell count [6]: 4950
cell count [2]: 3220
cell count [7]: 2910
cell count [3]: 2350

CC(C)c1ccccc1OC(=O)NCCc1ccc2ccccc2c1
z-score [5]: -0.152 (inactive)
z-score [6]: 0.0918 (inactive)
z-score [7]: -0.615 (inactive)
z-score [4]: -0.366 (inactive)
cell count [5]: 6770
cell count [6]: 6210
cell count [7]: 7330
cell count [4]: 5910

COc1cc(C(=O)N(CCC2CCCN2C)CC(C)=Cc2ccccc2F)cc(OC)c1OC (centres undefined)
z-score [5]: 0.184 (inactive)
z-score [6]: -0.112 (inactive)
z-score [7]: 0.132 (inactive)
z-score [4]: 0.652 (inactive)
cell count [5]: 6990
cell count [6]: 6820
cell count [7]: 6680
cell count [4]: 5820

CC#CCC(C)[C@H](O)/C=C/[C@@H]1[C@H]2C/C(=C\CCCC(=O)O)C[C@H]2C[C@H]1O (some centres undefined)
z-score: -0.395 (inactive)
cell count: 5310

OC(COc1cccc2ncccc12)CN1CCN(C2c3ccccc3C3C(c4ccccc42)C3(F)F)CC1 (centres undefined)
z-score [1]: 0.371 (inactive)
z-score [2]: 0.508 (inactive)
z-score [3]: 0.497 (inactive)
z-score [4]: -1.87 (inactive)
cell count [1]: 4630
cell count [2]: 4580
cell count [3]: 4340
cell count [4]: 3800

O=C(c1cccs1)c1ccc(OCCCO)c(Cl)c1Cl
z-score: -0.51 (inactive)
cell count: 5410

CC1CC2OC2C=CC=CC(=O)Cc2c(Cl)c(O)cc(O)c2C(=O)O1 (centres undefined)
outcome (library stock 278 µM): inactive; censored for cell count
outcome (library stock 1.67 mM): inactive; censored for cell count
outcome (library stock 10 mM): inactive; censored for cell count
z-score [5]: -0.774 (inactive)
cell count [5]: 7560

CCCCC[C@@](C)(O)/C=C/[C@H]1C(=O)C[C@H](O)[C@@H]1C/C=C\CCCC(=O)O
z-score: -0.768 (inactive)
cell count: 5670

O=c1ncccn1C1OC(CO)C(O)C1O (centres undefined)
z-score [5]: -0.336 (inactive)
z-score [6]: -0.313 (inactive)
z-score [7]: -0.302 (inactive)
z-score [4]: 0.386 (inactive)
cell count [5]: 5670
cell count [6]: 5220
cell count [7]: 4780
cell count [4]: 3500

c1cc2c(cc1C1CCCCC1)c1c3n2CCNC3CCC1 (centres undefined)
z-score [5]: -0.207 (inactive)
z-score [6]: -0.279 (inactive)
z-score [7]: 0.239 (inactive)
z-score [4]: 3.28 (active)
cell count [5]: 6430
cell count [6]: 6250
cell count [7]: 6160
cell count [4]: 4320

CCCCCCCC/C=C\CCCCCCCC(=O)NCCS(=O)(=O)O
z-score: -0.251 (inactive)
cell count: 5290

CCCCCCCCCCCCC/C=C/[C@H](O)[C@@H](CO)NC(=O)CCCCCCCCCCCCCCCCCCCCCCC
z-score: 0.79 (inactive)
cell count: 5520

O=C(O)CCC/C=C\CC1C2CCC(O2)C1CNNC(=O)Nc1ccccc1 (centres undefined)
z-score: -0.631 (inactive)
cell count: 5630

Cc1ccc(NC(=O)c2cccc(C(C)(C)C#N)c2)cc1Nc1ccc2ncn(C)c(=O)c2c1
outcome (library stock 10 mM): inactive; censored for cell count
z-score [5]: -0.155 (inactive)
z-score [1]: 1.5 (inactive)
z-score [6]: 0.171 (inactive)
z-score [2]: 1.71 (inactive)
z-score [7]: 0.888 (inactive)
z-score [3]: 2.43 (active)
z-score [4]: 3.11 (active)
cell count [5]: 6500
cell count [1]: 3700
cell count [6]: 6060
cell count [2]: 3410
cell count [7]: 4330
cell count [3]: 2280
cell count [4]: 1960

Cc1ccc(C(=O)Nc2cccc(C(F)(F)F)c2)cc1Nc1cncc(C(N)=O)c1
z-score [1]: -0.656 (inactive)
z-score [2]: -0.351 (inactive)
z-score [3]: -0.861 (inactive)
z-score [4]: -0.825 (inactive)
cell count [1]: 4950
cell count [2]: 4630
cell count [3]: 5070
cell count [4]: 4410

Cc1ccc(C(=O)Nc2cccc(C(F)(F)F)c2)cc1Nc1nc(-c2cccnc2)nc2c1cnn2C
outcome (library stock 10 mM): inactive; censored for cell count
z-score [1]: -0.121 (inactive)
z-score [2]: 0.0935 (inactive)
z-score [3]: 1.5 (inactive)
cell count [1]: 5540
cell count [2]: 5440
cell count [3]: 3810

CCCCC(C)(C)[C@H](O)/C=C/[C@@H]1[C@@H](C/C=C\CCCC(=O)O)[C@@H](O)C[C@H]1O
z-score: -0.23 (inactive)
cell count: 5200

CCCCC/C=C\C=C\C(O)CCCCCCCC(=O)OC[C@@H](COC(=O)CCCCCCC/C=C\C=C\C(O)CCCCC)OC(=O)CCCCCCC/C=C\C=C\C(O)CCCCC (some centres undefined)
z-score: -0.295 (inactive)
cell count: 5700

CC(=O)c1ccc2c(c1)c1cc(C(C)=O)ccc1n2CCNC(C)C
outcome (library stock 2 mM): inactive; censored for cell count
outcome (library stock 10 mM): inactive; censored for cell count
z-score [1]: 0.38 (inactive)
z-score [2]: 4.83 (active)
cell count [1]: 5240
cell count [2]: 2850

CCCCCC(=O)CC[C@@H]1[C@@H](C/C=C\CCCC(=O)O)[C@@H](O)C[C@H]1O
z-score: 0.125 (inactive)
cell count: 5560

CCCCCCCCCCCCCCCCCCOC[C@H](COP(=O)([O-])OCC[N+](C)(C)C)OC(C)=O
z-score: -1.9 (inactive)
cell count: 5980

CCN(CC)Cc1ccc(C(=O)N(CCc2ccccc2OC)C2CCNC2)cc1 (centres undefined)
z-score [1]: 0.157 (inactive)
z-score [2]: 0.267 (inactive)
z-score [3]: 0.915 (inactive)
z-score [4]: 3.1 (active)
cell count [1]: 5850
cell count [2]: 5490
cell count [3]: 4680
cell count [4]: 3340

C[C@@H]1C[C@H]2O[C@@H]2/C=C\C=C\C(=O)Cc2c(Cl)c(O)cc(O)c2C(=O)O1
outcome: inactive; censored for cell count

CCOc1cc(CC(=O)NC(CC(C)C)c2ccccc2N2CCCCC2)ccc1C(=O)O (centres undefined)
z-score [5]: -0.125 (inactive)
z-score [6]: -0.238 (inactive)
z-score [7]: -0.332 (inactive)
z-score [4]: -0.204 (inactive)
cell count [5]: 4820
cell count [6]: 5070
cell count [7]: 5220
cell count [4]: 4740

O=C(O)C1CCC(c2cc3cccnc3c(-c3cccc(F)c3)n2)CC1 (centres undefined)
z-score [5]: 0.62 (inactive)
z-score [6]: 1.24 (inactive)
z-score [7]: 1.5 (inactive)
z-score [4]: 1.76 (inactive)
cell count [5]: 6220
cell count [6]: 6290
cell count [7]: 5980
cell count [4]: 6420

COc1cccc2cc(-c3nc(C4CCC(C(=O)O)CC4)n4ncnc(N)c34)[nH]c12 (centres undefined)
outcome (library stock 10 mM): inactive; censored for cell count
z-score [1]: -0.563 (inactive) and 0.107 (inactive)
z-score [2]: -0.188 (inactive) and 0.529 (inactive)
z-score [3]: 1.25 (inactive) and 2.27 (active)
cell count [1]: 4660 and 5660
cell count [2]: 3600 and 4570
cell count [3]: 2190 and 2510

COc1ccc(/C=C/c2cc(O)cc(O)c2)cc1O
outcome: inactive; censored for cell count

Cc1cnc(Nc2ccc(OCCN3CCCC3)cc2)nc1Nc1cccc(S(=O)(=O)NC(C)(C)C)c1
outcome (library stock 10 mM): inactive; censored for cell count
z-score [5]: -0.00359 (inactive)
z-score [6]: -0.105 (inactive)
z-score [7]: 5.46 (active)
cell count [5]: 4980
cell count [6]: 5010
cell count [7]: 2610

C=CCn1c(=O)c2cnc(Nc3ccc(N4CCN(C)CC4)cc3)nc2n1-c1cccc(C(C)(C)O)n1
outcome (library stock 1.67 mM): inactive; censored for cell count
outcome (library stock 10 mM): inactive; censored for cell count
z-score [5]: -0.147 (inactive)
z-score [6]: -0.118 (inactive)
cell count [5]: 4940
cell count [6]: 4830

CN(c1ccccc1CNc1nc(Nc2ccc3c(c2)CC(=O)N3)ncc1C(F)(F)F)S(C)(=O)=O
outcome (library stock 2 mM): inactive; censored for cell count
outcome (library stock 10 mM): inactive; censored for cell count
z-score [1]: 0.0927 (inactive)
z-score [2]: 0.505 (inactive)
cell count [1]: 4980
cell count [2]: 4440
